# Data taken from publication PMC12820563, “FoxP3 forms a head-to-head dimer in vivo and stabilizes its multimerization on adjacent microsatellites”.
# The full ranking holds about 16,000 sequences; the median of “rpm ratio (pull-down/input)” is about 0.94, and the highest 2% start at about 1.7. The sample as a whole holds a higher share of the highest values than the screen did.
# Target: T1, MBP-FoxP1dN (Mus musculus, UniProt P58462 326-579)
# T1 sequence: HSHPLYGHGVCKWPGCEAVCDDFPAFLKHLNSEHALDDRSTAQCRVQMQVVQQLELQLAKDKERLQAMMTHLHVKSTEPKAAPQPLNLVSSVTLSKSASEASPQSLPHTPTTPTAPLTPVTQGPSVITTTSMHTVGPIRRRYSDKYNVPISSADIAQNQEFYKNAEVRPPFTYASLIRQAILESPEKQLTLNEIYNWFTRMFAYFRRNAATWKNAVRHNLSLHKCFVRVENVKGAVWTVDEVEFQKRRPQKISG
# Test: PD-seq (MBP pull-down with sequencing); 20 mM Tris-HCl pH 7.5, 100 mM NaCl, 1.5 mM MgCl2, 0.4 uM protein, 0.1 uM dsDNA library, 30 min, room temperature, amylose pull-down; high values mean tight binding
# Details: protein: recombinant; tags: His6-MBP; chain copies: 2; dsDNA, one strand shown
# Summary of the method: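 Protein and DNA were mixed at 0.4 µM and 0.1 µM and held for 30 min at room temperature in Tris pH 7.5 buffer with NaCl and MgCl2; the protein was a His6-MBP-tagged, N-terminally truncated mouse FoxP3 or FoxP1 fragment from E. coli, and the DNA a Klenow-filled double-stranded degenerate library. Amylose resin captured the complexes, which were washed three times. Binding is read as reads-per-million enrichment of pull-down versus input after Illumina sequencing, with replicates pooled.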
row,Sequence,binding signal
1,GATGATTGTTCTCCCAGCTGATGAATTTCTATACTCGAGTAAACAAATTTTCCTAATCTTTCTGTTCAAGCGCCATCTAC,0.903 RPM ratio (pull-down/input)
2,GATGATTGTTCTCCCAGCTGATGAATTTATGTTATCGAGTAAACAAATTTTCCTAATCTTTCTGTTCAAGCGCCATCTAC,2.22 RPM ratio (pull-down/input)
3,GATGATTGTTCTCCCAGCTGATGAATTGTTTCCCTCGAGTAAACAAATTTTCCTAATCTTTCTGTTCAAGCGCCATCTAC,1.41 RPM ratio (pull-down/input)
4,GATGATTGTTCTCCCAGCTGATGAATTGTGTATCTCGAGTAAACAAATTTTCCTAATCTTTCTGTTCAAGCGCCATCTAC,1.67 RPM ratio (pull-down/input)
5,GATGATTGTTCTCCCAGCTGATGAATTGTAATACTCGAGTAAACAAATTTTCCTAATCTTTCTGTTCAAGCGCCATCTAC,1.04 RPM ratio (pull-down/input)
6,GATGATTGTTCTCCCAGCTGATGAATTACTGATATCGAGTAAACAAATTTTCCTAATCTTTCTGTTCAAGCGCCATCTAC,1.18 RPM ratio (pull-down/input)
7,GATGATTGTTCTCCCAGCTGATGAATTAATGTCCTCGAGTAAACAAATTTTCCTAATCTTTCTGTTCAAGCGCCATCTAC,0.913 RPM ratio (pull-down/input)
8,GATGATTGTTCTCCCAGCTGATGAATTTTTGTTGTCGAGTAAACAAATTTTCCTAATCTTTCTGTTCAAGCGCCATCTAC,2.85 RPM ratio (pull-down/input)
9,GATGATTGTTCTCCCAGCTGATGAATTTCCGTCGTCGAGTAAACAAATTTTCCTAATCTTTCTGTTCAAGCGCCATCTAC,0.841 RPM ratio (pull-down/input)
10,GATGATTGTTCTCCCAGCTGATGAATTCGAATCTTCGAGTAAACAAATTTTCCTAATCTTTCTGTTCAAGCGCCATCTAC,0.84 RPM ratio (pull-down/input)
11,GATGATTGTTCTCCCAGCTGATGAATTAAAGCAATCGAGTAAACAAATTTTCCTAATCTTTCTGTTCAAGCGCCATCTAC,1.32 RPM ratio (pull-down/input)
12,GATGATTGTTCTCCCAGCTGATGAATTTTGTACATCGAGTAAACAAATTTTCCTAATCTTTCTGTTCAAGCGCCATCTAC,1.22 RPM ratio (pull-down/input)
13,GATGATTGTTCTCCCAGCTGATGAATTGACATTATCGAGTAAACAAATTTTCCTAATCTTTCTGTTCAAGCGCCATCTAC,1.5 RPM ratio (pull-down/input)
14,GATGATTGTTCTCCCAGCTGATGAATTTGTAGTATCGAGTAAACAAATTTTCCTAATCTTTCTGTTCAAGCGCCATCTAC,1.47 RPM ratio (pull-down/input)
15,GATGATTGTTCTCCCAGCTGATGAATTTGAGCTCTCGAGTAAACAAATTTTCCTAATCTTTCTGTTCAAGCGCCATCTAC,0.775 RPM ratio (pull-down/input)
16,GATGATTGTTCTCCCAGCTGATGAATTGAACTAATCGAGTAAACAAATTTTCCTAATCTTTCTGTTCAAGCGCCATCTAC,0.992 RPM ratio (pull-down/input)
17,GATGATTGTTCTCCCAGCTGATGAATTGAGCGTGTCGAGTAAACAAATTTTCCTAATCTTTCTGTTCAAGCGCCATCTAC,0.844 RPM ratio (pull-down/input)

row,Sequence,binding signal
1,GATGATTGTTCTCCCAGCTGATGAATTTGATTCCTCGAGTAAACAAATTTTCCTAATCTTTCTGTTCAAGCGCCATCTAC,0.839 RPM ratio (pull-down/input)
2,GATGATTGTTCTCCCAGCTGATGAATTGTGTTGGTCGAGTAAACAAATTTTCCTAATCTTTCTGTTCAAGCGCCATCTAC,1.92 RPM ratio (pull-down/input)
3,GATGATTGTTCTCCCAGCTGATGAATTTGAGTTATCGAGTAAACAAATTTTCCTAATCTTTCTGTTCAAGCGCCATCTAC,1.04 RPM ratio (pull-down/input)
4,GATGATTGTTCTCCCAGCTGATGAATTTATGTTGTCGAGTAAACAAATTTTCCTAATCTTTCTGTTCAAGCGCCATCTAC,2.86 RPM ratio (pull-down/input)
5,GATGATTGTTCTCCCAGCTGATGAATTGATGTTTTCGAGTAAACAAATTTTCCTAATCTTTCTGTTCAAGCGCCATCTAC,2.82 RPM ratio (pull-down/input)
6,GATGATTGTTCTCCCAGCTGATGAATTGAACGTTTCGAGTAAACAAATTTTCCTAATCTTTCTGTTCAAGCGCCATCTAC,0.869 RPM ratio (pull-down/input)
7,GATGATTGTTCTCCCAGCTGATGAATTCCTAACATCGAGTAAACAAATTTTCCTAATCTTTCTGTTCAAGCGCCATCTAC,1.04 RPM ratio (pull-down/input)
8,GATGATTGTTCTCCCAGCTGATGAATTGTTGTTGTCGAGTAAACAAATTTTCCTAATCTTTCTGTTCAAGCGCCATCTAC,3.2 RPM ratio (pull-down/input)
9,GATGATTGTTCTCCCAGCTGATGAATTTATATTTTCGAGTAAACAAATTTTCCTAATCTTTCTGTTCAAGCGCCATCTAC,2.37 RPM ratio (pull-down/input)
10,GATGATTGTTCTCCCAGCTGATGAATTCTCCGGGTCGAGTAAACAAATTTTCCTAATCTTTCTGTTCAAGCGCCATCTAC,0.759 RPM ratio (pull-down/input)
11,GATGATTGTTCTCCCAGCTGATGAATTTACCATCTCGAGTAAACAAATTTTCCTAATCTTTCTGTTCAAGCGCCATCTAC,1.19 RPM ratio (pull-down/input)
12,GATGATTGTTCTCCCAGCTGATGAATTGCGTGCCTCGAGTAAACAAATTTTCCTAATCTTTCTGTTCAAGCGCCATCTAC,1.09 RPM ratio (pull-down/input)
13,GATGATTGTTCTCCCAGCTGATGAATTATAATCTTCGAGTAAACAAATTTTCCTAATCTTTCTGTTCAAGCGCCATCTAC,0.909 RPM ratio (pull-down/input)
14,GATGATTGTTCTCCCAGCTGATGAATTTGTTCTGTCGAGTAAACAAATTTTCCTAATCTTTCTGTTCAAGCGCCATCTAC,1.07 RPM ratio (pull-down/input)
15,GATGATTGTTCTCCCAGCTGATGAATTTGTTATTTCGAGTAAACAAATTTTCCTAATCTTTCTGTTCAAGCGCCATCTAC,2.17 RPM ratio (pull-down/input)
16,GATGATTGTTCTCCCAGCTGATGAATTCCCGCCCTCGAGTAAACAAATTTTCCTAATCTTTCTGTTCAAGCGCCATCTAC,0.758 RPM ratio (pull-down/input)
